# Experimental data from PubChem BioAssay (EPA / NIEHS).
# Several values for one entry are separate records, joined by “and”; a condition that tells them apart may be missing. Equal values may be shown once. Activity calls are given as the source filed them. How the source made its calls: active means hit-call score of the fitted dose curve at least 0.9, where 1 is the maximum; inactive means score below 0.9.
# Target: Retinoic acid receptor alpha (Homo sapiens) (UniProt P10276)
# Experiment: ATG_DR5_RAR_CIS: Attagene CIS-FACTORIAL HepG2 Assay for human Retinoic Acid Receptor Alpha (RARE), DR5 submotif (AID 2282934);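 on AC50: reporter responds to endogenous RAR alpha beta and gamma in HepG2 not RARA alone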
# Settings: HepG2 Attagene cis-factorial RARE DR5 reporter, mRNA; actives raise or lower the signal
# Method in brief: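 Read-out: DR5-driven reporter transcript measured by RT-PCR, 6-FAM primer extension, HpaI digest and capillary electrophoresis. Human HepG2 liver cells carry transiently transfected cis-element reporter constructs; dosing lasts 24 h. Gain or loss of signal fitted against DMSO baseline.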
# Chain of Retinoic acid receptor alpha (Homo sapiens) (P10276 whole entry, looked up): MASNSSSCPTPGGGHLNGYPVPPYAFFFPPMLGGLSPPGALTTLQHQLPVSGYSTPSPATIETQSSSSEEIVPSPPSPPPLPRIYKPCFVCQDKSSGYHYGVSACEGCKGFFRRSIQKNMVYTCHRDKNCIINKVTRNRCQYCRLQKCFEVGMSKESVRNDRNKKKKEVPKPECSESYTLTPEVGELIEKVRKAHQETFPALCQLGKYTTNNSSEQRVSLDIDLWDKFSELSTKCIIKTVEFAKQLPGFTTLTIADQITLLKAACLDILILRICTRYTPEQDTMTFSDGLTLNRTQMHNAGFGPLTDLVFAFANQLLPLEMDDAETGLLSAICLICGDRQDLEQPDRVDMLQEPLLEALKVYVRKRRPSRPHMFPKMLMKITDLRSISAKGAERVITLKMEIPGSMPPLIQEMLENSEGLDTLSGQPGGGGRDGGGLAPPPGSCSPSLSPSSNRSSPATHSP
SMILES,outcome,AC50
CCCCCCCC(OC)OC,inactive,
Cc1cc(C(=C2C=CC(=Nc3ccc(S(=O)(=O)O)cc3)C=C2)c2ccc(Nc3ccc(S(=O)(=O)O)cc3)cc2)cc(S(=O)(=O)O)c1N,inactive,
Clc1ccc(Nc2nnc(Cc3ccncc3)c3ccccc23)cc1,inactive,
Cc1ccc2ccc3ccc(C)cc3c2c1,inactive,
OCC1CCC(CO)CC1 (centres undefined),inactive,
O=S(=O)(O)c1ccccc1,inactive,
CCOC=O,inactive,
OCCN1CN(CCO)CN(CCO)C1,,144 µM (active)
O=C1OC2(c3ccccc31)c1cc(I)c(O)c(I)c1Oc1c2cc(I)c(O)c1I,inactive,
O=C1Cc2ccccc2N1c1c(Cl)cccc1Cl,inactive,
Oc1ccc(Cc2ccccc2O)cc1,inactive,
Oc1c(Cl)ccc(Cl)c1Cl,inactive,
C=CCOCC(CO)(CO)CO,inactive,
C=CC(C)(CCC=C(C)C)OC(C)=O (centres undefined),inactive,
c1cnc2c(c1)ccc1cccnc12,inactive,
O=C(F)C(F)(F)C(F)(F)C(F)(F)C(=O)F,inactive,
c1cc2cccc3c4cccc5cccc(c(c1)c23)c54,inactive,
O=P(O)(O)CCC(F)(F)C(F)(F)C(F)(F)C(F)(F)C(F)(F)C(F)(F)F,inactive,

SMILES,outcome,AC50
FC(F)(F)C(F)(F)C(F)(F)C(F)(F)I,inactive,
CCCCCCOC(=O)c1ccc(O)cc1,inactive,
Nc1ccc(O)c(C(=O)O)c1,inactive,
CC(C)(O)C(=O)c1ccccc1,inactive,
CC1CCC(C(=O)O)CC1 (centres undefined),inactive,
O=C(Nc1ccc(Cl)c(Cl)c1)c1cc(Cl)cc(Cl)c1O,,1.37 µM (active)
Cc1ccc(C(=O)c2ccccc2)cc1,inactive,
CCO[Si](C)(C)OCC,inactive,
CC(=O)Nc1ccc(S(N)(=O)=O)cc1,inactive,
COc1cccc(O)c1,inactive,
Cn1sccc1=O,,168 µM (active)
c1ccc2c(c1)CCC2,inactive,
Cc1ccccc1C(OCCN(C)C)c1ccccc1 (centres undefined),inactive,
CC1=NN(c2ccccc2)C(=O)C1,inactive,
O=C(O)C(=O)O,inactive,
CCOC(C)=O,inactive,
O=C1OC(=O)C(F)(F)C1(F)F,inactive,
CCCCCCCCCCCC,inactive,

# Target: Transcription factor E2F1 (Homo sapiens) (UniProt Q01094)
# Experiment: ATG_E2F_CIS: Attagene CIS-FACTORIAL HepG2 Assay for human E2F Transcription Factor 1 (AID 2282935)
# Settings: HepG2 Attagene cis-reporter, E2F reporter RNA transcripts; actives raise or lower the signal
# Method in brief: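 Endogenous E2F1 activity read through cis-promoter reporter units transfected into HepG2. After 24 h compound treatment, reporter mRNA measured by RT-PCR, HpaI digestion and capillary electrophoresis. Bidirectional fit versus DMSO.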
# Chain of Transcription factor E2F1 (Homo sapiens) (Q01094 whole entry, looked up): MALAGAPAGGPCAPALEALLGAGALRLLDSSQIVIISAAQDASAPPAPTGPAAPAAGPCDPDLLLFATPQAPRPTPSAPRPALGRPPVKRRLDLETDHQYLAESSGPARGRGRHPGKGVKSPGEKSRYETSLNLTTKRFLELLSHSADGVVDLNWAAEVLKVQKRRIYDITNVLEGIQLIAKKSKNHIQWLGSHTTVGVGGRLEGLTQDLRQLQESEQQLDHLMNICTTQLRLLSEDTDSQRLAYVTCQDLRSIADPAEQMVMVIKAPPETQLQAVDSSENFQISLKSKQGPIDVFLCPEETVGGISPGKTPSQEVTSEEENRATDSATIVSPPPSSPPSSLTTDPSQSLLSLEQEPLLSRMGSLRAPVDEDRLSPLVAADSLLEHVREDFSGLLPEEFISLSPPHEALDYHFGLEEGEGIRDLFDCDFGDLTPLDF
row,SMILES,outcome
1,Cc1cc(C(=C2C=CC(=Nc3ccc(S(=O)(=O)O)cc3)C=C2)c2ccc(Nc3ccc(S(=O)(=O)O)cc3)cc2)cc(S(=O)(=O)O)c1N,inactive
2,Clc1ccc(Nc2nnc(Cc3ccncc3)c3ccccc23)cc1,inactive
3,Cc1ccc2ccc3ccc(C)cc3c2c1,inactive
4,OCC1CCC(CO)CC1 (centres undefined),inactive
5,O=S(=O)(O)c1ccccc1,inactive
6,CCOC=O,inactive
7,OCCN1CN(CCO)CN(CCO)C1,inactive
8,O=C1OC2(c3ccccc31)c1cc(I)c(O)c(I)c1Oc1c2cc(I)c(O)c1I,inactive
9,O=c1cc(-c2ccccc2)oc2ccc3ccccc3c12,inactive
10,O=C1Cc2ccccc2N1c1c(Cl)cccc1Cl,inactive
11,Oc1ccc(Cc2ccccc2O)cc1,inactive
12,Oc1c(Cl)ccc(Cl)c1Cl,inactive
13,C=CCOCC(CO)(CO)CO,inactive
14,C=CC(C)(CCC=C(C)C)OC(C)=O (centres undefined),inactive
15,O=C(F)C(F)(F)C(F)(F)C(F)(F)C(=O)F,inactive
16,c1cc2cccc3c4cccc5cccc(c(c1)c23)c54,inactive
17,O=P(O)(O)CCC(F)(F)C(F)(F)C(F)(F)C(F)(F)C(F)(F)C(F)(F)F,inactive

row,SMILES,outcome
1,FC(F)(F)C(F)(F)C(F)(F)C(F)(F)I,inactive
2,Nc1ccc(O)c(C(=O)O)c1,inactive
3,CC(C)(O)C(=O)c1ccccc1,inactive
4,CC1CCC(C(=O)O)CC1 (centres undefined),inactive
5,O=C(Nc1ccc(Cl)c(Cl)c1)c1cc(Cl)cc(Cl)c1O,inactive
6,Cc1ccc(C(=O)c2ccccc2)cc1,inactive
7,CCCCCCCCCC=CCC1CC(=O)OC1=O (centres undefined),inactive
8,CCO[Si](C)(C)OCC,inactive
9,CC(=O)Nc1ccc(S(N)(=O)=O)cc1,inactive
10,COc1cccc(O)c1,inactive
11,Cn1sccc1=O,inactive
12,Cc1ccccc1C(OCCN(C)C)c1ccccc1 (centres undefined),inactive
13,CC1=NN(c2ccccc2)C(=O)C1,inactive
14,CCOC(C)=O,inactive
15,O=C1OC(=O)C(F)(F)C1(F)F,inactive
16,CCCCCCCCCCCC,inactive

# Tested on: not listed separately
# Experiment: ATG_E_Box_CIS: Attagene CIS-FACTORIAL HepG2 Assay for human Enhancer Box (E-box) (AID 2282936)
# Settings: HepG2 E-box cis-reporter transcription, actives raise or lower the signal
# Method in brief: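 HepG2 cells transiently transfected with multiplexed cis-element reporter units, dosed 24 h; reporter mRNA quantified by RT-PCR, 6-FAM labelling, HpaI digestion and capillary electrophoresis. E-box (USF1) signal fitted bidirectionally vs DMSO.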
SMILES,outcome,AC50
CCCCCCCC(OC)OC,inactive,
Cc1cc(C(=C2C=CC(=Nc3ccc(S(=O)(=O)O)cc3)C=C2)c2ccc(Nc3ccc(S(=O)(=O)O)cc3)cc2)cc(S(=O)(=O)O)c1N,inactive,
Clc1ccc(Nc2nnc(Cc3ccncc3)c3ccccc23)cc1,inactive,
Cc1ccc2ccc3ccc(C)cc3c2c1,inactive,
OCC1CCC(CO)CC1 (centres undefined),inactive,
O=S(=O)(O)c1ccccc1,inactive,
CCOC=O,inactive,
OCCN1CN(CCO)CN(CCO)C1,inactive,
O=C1Cc2ccccc2N1c1c(Cl)cccc1Cl,inactive,
Oc1ccc(Cc2ccccc2O)cc1,inactive,
Oc1c(Cl)ccc(Cl)c1Cl,inactive,
C=CCOCC(CO)(CO)CO,inactive,
C=CC(C)(CCC=C(C)C)OC(C)=O (centres undefined),inactive,
c1cnc2c(c1)ccc1cccnc12,,5.67 µM (active) and 3.9 µM (active)
O=C(F)C(F)(F)C(F)(F)C(F)(F)C(=O)F,inactive,
c1cc2cccc3c4cccc5cccc(c(c1)c23)c54,inactive,
O=P(O)(O)CCC(F)(F)C(F)(F)C(F)(F)C(F)(F)C(F)(F)C(F)(F)F,inactive,
Nc1ccc(O)c(C(=O)O)c1,inactive,
CC(C)(O)C(=O)c1ccccc1,inactive,
CC1CCC(C(=O)O)CC1 (centres undefined),inactive,
O=C(Nc1ccc(Cl)c(Cl)c1)c1cc(Cl)cc(Cl)c1O,inactive,
Cc1ccc(C(=O)c2ccccc2)cc1,inactive,
CCO[Si](C)(C)OCC,inactive,
COc1cccc(O)c1,inactive,
Cn1sccc1=O,,72.4 µM (active)
c1ccc2c(c1)CCC2,inactive,
Cc1ccccc1C(OCCN(C)C)c1ccccc1 (centres undefined),inactive,
O=C(O)C(=O)O,inactive,
CCOC(C)=O,inactive,
CCCCCCCCCCCC,inactive,
